From PubChem BioAssay (EPA / NIEHS)
Records with an inconclusive call do not appear. Activity calls are given as the source filed them. How the source made its calls, unless noted: active means hit-call score of the fitted dose curve at least 0.9, where 1 is the maximum; inconclusive means response in the unintended direction; inactive means score below 0.9.

Columns and labels:
[1] = IUF_NPC4_neurite_area_120hr: Leibniz Research Institute for Environmental Medicine (IUF) 120-hour Neuronal Morphology Assay for Neurite Area (NPC4) (AID 2284305)
In short: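 Human fetal cortex-derived neural progenitor spheres (0.3 mm, GW 16-19) plated on poly-D-lysine/laminin in N2 differentiation medium and exposed from day 0 for 120 h across 7 concentrations plus solvent control. Neurite area is mean pixel area per TUBB3-positive neuron via skeletonization, analysed relative to DMSO.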

[2] = IUF_NPC2-5_cytotoxicity_72hr: Cytotoxicity Assessment at 72 hours in the Leibniz Research Institute for Environmental Medicine (IUF) Neural Progenitor Cell Migration and Differentiation Assay for Cytotoxicity (NPC2-5) (AID 2284306);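 further: LDH release into supernatant measured by resorufin fluorescence marking membrane damage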
In short: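 Human fetal (GW 16-19) neural progenitor spheres, 0.3 mm, plated on poly-D-lysine/laminin in N2 differentiation medium and exposed from day 0 to 7 concentrations plus solvent control (DMSO ≤0.1%). LDH-dependent resazurin-to-resorufin fluorescence in supernatant at 72 h.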

[3] = IUF_NPC2-5_cytotoxicity_120hr: Cytotoxicity Assessment at 120 hours in the Leibniz Research Institute for Environmental Medicine (IUF) Neural Progenitor Cell Migration and Differentiation Assay (NPC2-5) (AID 2284307);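 on AC50: LDH released into supernatant as membrane damage marker via resorufin fluorescence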
In short: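 Membrane-integrity loss measured as LDH activity in medium supernatant via resazurin-to-resorufin fluorescence after 120 h exposure. hNPC spheres from GW 16-19 fetal cortex differentiated on poly-D-lysine/laminin, 37C, medium half-refreshed day 3; seven concentrations, DMSO max 0.1%.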

[4] = IUF_NPC2-5_cell_number_120hr: Cell Number Assessment at 120 hours in the Leibniz Research Institute for Environmental Medicine (IUF) Neural Progenitor Cell Migration and Differentiation Assay (NPC2-5) (AID 2284308; active means hit-call score of the fitted dose curve at least 0.9, where 1 is the maximum; inactive means score below 0.9;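 further: count of Hoechst-stained nuclei in migration zone around plated human neural progenitor spheres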)
In short: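 Counting of all Hoechst-stained nuclei in the migration area at 120 h, versus DMSO control. Primary hNPC spheres differentiated on poly-D-lysine/laminin in N2 medium at 37C, dosed from day 0 (7 concentrations, DMSO ≤0.1%), half-refed day 3.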

[5] = VALA_TUBHUV_Agonist_CellCount: Viability Assessment in the VALA Sciences human Umbilical Vein Endothelial Tubule Formation (TUBHUV) Agonism Assay (AID 2284309)
In short: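 HUVEC co-cultured 1:3 with HDF for 3 days in 10 ng/ml VEGF, then compounds added in VEGF medium for a further 3 days (72 h). Nuclear-stain/CD31 imaging cell count. Positive-direction fit versus 0.1% DMSO vehicle.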

[6] = IUF_NPC2-5_viability_120hr: Viability Assessment at 120 hours in the Leibniz Research Institute for Environmental Medicine (IUF) Neural Progenitor Cell Migration and Differentiation Assay (NPC2-5) (AID 2284312; active means hit-call score of the fitted dose curve at least 0.9, where 1 is the maximum; inactive means score below 0.9)
In short: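 Human fetal (GW 16-19) neural progenitor spheres of 0.3 mm were plated on poly-D-lysine/laminin in N2 differentiation medium and exposed from day 0 for 120 h, with half-medium refresh at day 3. Viability was read as alamar blue resazurin-to-resorufin fluorescence against DMSO.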

[7] = VALA_TUBIPS_Antagonist_TubuleLength: VALA Sciences human iPS-derived Endothelial Tubule Formation (TUBIPS) Antagonist Assay (AID 2284313)
In short: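 Cells grown 3 days with 10 ng/ml VEGF, then exposed to compounds in VEGF medium for another 3 days. After fixation, nuclear stain and CD31 immunofluorescence imaging gave mean total tubule length against 0.1% DMSO; suramin (100 uM) inhibition control.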

[8] = VALA_MIGHUV2_WoundArea: VALA Sciences human Umbilical Vein Endothelial Cell Migration (MIGHUV) Assay, Area of Scratch Wound after Recovery (AID 2284316)
In short: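 HUVEC seeded at 9000 cells/well, scratched after 24 h; test chemical added within 30 min, 6-point concentration response in triplicate (0.1% DMSO vehicle). After 24 h wound recovery, cells fixed and Hoechst-stained nuclei in wound area imaged; Cytochalasin D reference control.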

[9] = CCTE_Mundy_HCI_iCellGluta_NOG_NeuriteLength: CCTE's Neurite Outgrowth Assay in iCellGluta cells for Neurite Length, Mundy Lab (AID 2284318)
In short: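 Automated high-content imaging of betaIII-tubulin (Alexa Fluor-488) and Hoechst-stained cells gave neurite length, normalized to the DMSO baseline.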

[10] = IUF_NPC5_oligodendrocyte_differentiation_120hr: Leibniz Research Institute for Environmental Medicine (IUF) 120-hour Oligodendrocyte Differentiation Assay (NPC5) (AID 2284304);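 further: primary human fetal neural progenitor spheres plated to migrate and differentiate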
In short: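 Oligodendrocyte differentiation scored as O4-positive cells, found by CNN image analysis, as percent of Hoechst-stained nuclei in the migration area. Scoring followed 5 days of exposure of plated hNPC neurospheres differentiating in DMEM/F12 N2 medium at 37C, with compound refreshed at day 3.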

IYD (gene 389434) = assay: CCTE_GLTED_hIYD: CCTE's human Iodotyrosine Deiodinase (xIYD) Inhibition Assay, Great Lakes Toxicology and Ecology Division (GLTED) Lab (AID 2284317);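 further: cell-free human IYD enzyme made in baculovirus insect cells; iodide freed from monoiodotyrosine measured by cerium arsenite color change at 420 nm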
In short: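 Human IYD expressed in a baculovirus-insect cell system was incubated 3 h with monoiodotyrosine and test chemical. Released iodide, separated on Dowex columns, was quantified by the Sandell-Kolthoff reaction at 420 nm; plates were normalized to MNT and DMSO/NaOH controls.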

[11] = VALA_MIGHUV2_Bcatenin: VALA Sciences human Umbilical Vein Endothelial Cell Migration (MIGHUV) Assay, Nuclear Translocation of beta-Catenin after Recovery (AID 2284315)
In short: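 HUVEC (4000 cells/well) scratch-wounded, dosed within 30 min over 6 concentrations in triplicate, recovered 24 h. After fixation, Hoechst and anti-beta-catenin immunofluorescence imaged for nuclear CTNB. Gain of signal versus 0.1% DMSO.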

[12] = CCTE_Deisenroth_5AR_NBTE_donor: CCTE's 5alpha-reductase NanoBRET Target Engagement Assay […], Deisenroth Lab (AID 2284319; active means hit-call score of the fitted dose curve at least 0.9, where 1 is the maximum; inactive means score below 0.9); conditions: actives raise or lower the signal
In short: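 HEK293T cells transiently expressing SRD5A2-NanoLuc, exposed 5 h to chemicals (8 points, 10 nM - 29.9 uM), with testosterone tracer for the final 2 h. Donor luminescence at 460 nm read after Nano-Glo substrate plus extracellular NanoLuc inhibitor; bidirectional fit versus DMSO.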

[13] = CCTE_Deisenroth_5AR_NBTE_acceptor: CCTE's 5alpha-reductase NanoBRET Target Engagement Assay - Autofluorescence Screen, Deisenroth Lab (AID 2284321; active means hit-call score of the fitted dose curve at least 0.9, where 1 is the maximum; inactive means score below 0.9;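 further: compound fluorescence in the acceptor channel under 460 nm excitation flags autofluorescence artifacts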); conditions: actives raise or lower the signal
In short: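 Acceptor-channel fluorescence flags artifacts, with excitation fixed at 460 nm. Nominal 100 uM chemical samples were read in triplicate runs, and signal changes were fitted in both directions relative to DMSO.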

SRD5A2 (gene 6716) = assay: CCTE_Deisenroth_5AR_NBTE_ratio: CCTE's 5alpha-reductase NanoBRET Target Engagement Assay - Ratio, Deisenroth Lab (AID 2284322; active means hit-call score of the fitted dose curve at least 0.9, where 1 is the maximum; inactive means score below 0.9); conditions: actives raise or lower the signal
In short: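 Reverse-transfect HEK293T with pNLF1-C-SRD5A2, express 20 h. Pre-incubate cells with chemical 3 h (8-point series, 10 nM - 29.9 uM, duplicate). Add testosterone tracer, 2 h more. Add substrate/inhibitor, read donor and acceptor emission.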

[14] = VALA_MIGHUV1_ScratchOnly_CellCount: Viability Assessment in the VALA Sciences human Umbilical Vein Endothelial Cell Migration (MIGHUV) Assay, Scratch Wound Inhibited Recovery (AID 2284327)
In short: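 HUVEC scratched after 24 h culture, chemical added within 30 min at 6 concentrations in triplicate (0.1% DMSO vehicle). After 24 h recovery, fixed cells were counted by Hoechst nuclear imaging in the wound area.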

Measured: AC50

CC1=NNC(=O)N(/N=C/c2cccnc2)C1
inactive: [1] | [2] | [3] | [4] | [5] | [6] | [7] | [8] | [9]

CCOP(=S)(OCC)Oc1cc(C)nc(C(C)C)n1
inactive: [10] | [1] | [2] | [3] | [4] | [6]

CCOP(=O)(OCC)Oc1cc(C)nc(C(C)C)n1
inactive: [10] | [1] | [2] | [3] | [4] | [6] | IYD (gene 389434) | [9]

S=C1NCCN1
not listed: [5] | IYD (gene 389434) | [12] | [13] | SRD5A2 (gene 6716) | [14]
inactive: all other assays above

CC(=NC#N)N(C)Cc1ccc(Cl)nc1
inactive: [1] | [2] | [3] | [4] | [6]

CON=C(C(=O)OC)c1ccccc1CON=C(C)c1cccc(C(F)(F)F)c1
active: [10] 7.95 µM | [1] 0.127 µM | [9] 13.3 µM
inactive: [2] | [3] | [4] | [6]

CCCOCC(=Nc1ccc(Cl)cc1C(F)(F)F)n1ccnc1
inactive: IYD (gene 389434)

CSC1=N[C@@](C)(c2ccccc2)C(=O)N1Nc1ccccc1
inactive: [1] | [2] | [3] | [4] | [6] | [9] | [12] | [13] | SRD5A2 (gene 6716)

CCOP(=O)(NC(C)C)Oc1ccc(SC)c(C)c1 (stereo not drawn)
active: [10] 10.2 µM
inactive: [1] | [2] | [3] | [4] | [6] | [9]

N#CSCSC#N
active: SRD5A2 (gene 6716) 19.5 µM
inactive: [12] | [13]

C[N+]1(C)CCCCC1
active: [3] 0.0969 µM
inactive: [10] | [1] | [2] | [4] | [6]

CN(C)[C@@H]1C(=O)C(C(N)=O)=C(O)[C@@]2(O)C(=O)C3=C(O)c4c(O)cccc4[C@@](C)(O)[C@H]3[C@H](O)[C@@H]12
active: [3] 25.8 µM | [4] 72.5 µM | [8] 50 µM | [9] 24.6 µM
not listed: [1] | [7] | IYD (gene 389434) | [11]
inactive: all other assays above

CCOP(=S)(Oc1cnc(C(C)(C)C)nc1)OC(C)C (stereo not drawn)
inactive: [10] | [1] | [2] | [3] | [4] | [6]
active: [9] 21 µM

CCCCSP(=O)(SCCCC)SCCCC
inactive: [10] | [1] | [2] | [3] | [4] | [6] | IYD (gene 389434) | [9]
